According to PubChem BioAssay AID652016 (National Center for Advancing Translational Sciences (NCATS), 2013):
Results filed as inconclusive are left out. Activity calls are given as the source filed them. Calls come from the whole dose curve; as a rule, active = well fitted inhibition curve with a large enough effect; inconclusive = small, poorly fitted or top-dose-only effect; inactive = flat fitted curve, though single readings scatter.

molecular target: Luciferin 4-monooxygenase (Photinus pyralis) (UniProt P08659); experiment: qHTS Assay for Inhibitors of Firefly Luciferase from the GSK Published Protein Kinase Inhibitor Set; settings: purified firefly luciferase, luminescence inhibition; series mostly up to 57.5 µM
Sequence (P08659 whole entry, looked up): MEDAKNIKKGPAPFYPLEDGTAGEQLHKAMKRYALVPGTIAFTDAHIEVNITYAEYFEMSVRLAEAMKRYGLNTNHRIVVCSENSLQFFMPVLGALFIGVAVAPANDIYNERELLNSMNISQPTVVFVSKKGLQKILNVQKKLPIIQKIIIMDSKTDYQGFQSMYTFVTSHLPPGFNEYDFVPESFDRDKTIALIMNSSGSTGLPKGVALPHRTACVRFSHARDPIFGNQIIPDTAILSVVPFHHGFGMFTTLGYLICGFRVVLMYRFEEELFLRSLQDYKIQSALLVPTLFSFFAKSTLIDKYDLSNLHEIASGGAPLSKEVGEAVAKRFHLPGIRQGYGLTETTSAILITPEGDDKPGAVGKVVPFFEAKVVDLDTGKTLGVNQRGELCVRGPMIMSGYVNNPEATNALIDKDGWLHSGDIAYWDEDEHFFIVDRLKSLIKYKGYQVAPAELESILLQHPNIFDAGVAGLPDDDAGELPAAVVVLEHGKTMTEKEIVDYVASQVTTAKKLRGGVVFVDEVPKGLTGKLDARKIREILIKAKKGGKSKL
Summary of the method: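 Enzyme-level luminescence assay: compounds titrated (about 60uM down to 300pM) into substrate buffer (10uM ATP, 10uM D-luciferin, pH 7.5 Tris acetate with Mg, Tween-20, BSA), then 10nM firefly luciferase added; read after ~5 min.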

Potency, inactive:
CN1CCC(n2cnc(-c3ccc(F)cc3)c2-c2ccnc(N)n2)CC1, Fc1ccc(Nc2nccc(-c3c(-c4ccc(C(F)(F)F)cc4)nn4ncccc34)n2)cc1F, NS(=O)(=O)c1ccc(N=Nc2c(O)[nH]c3ccc(-c4cnco4)cc23)cc1, COc1ccc(-c2nn3ncccc3c2-c2ccnc(Nc3cccc(C(F)(F)F)c3)n2)cc1, CN1CCN(CCCNc2nc3ccc(Oc4ccc(NC(=O)Nc5cc(C(F)(F)F)ccc5F)cc4)cc3[nH]2)CC1, COc1cc2ncn(-c3cc(OCc4ccccc4C(F)(F)F)c(C(=O)N(C)C)s3)c2cc1OC, CCn1cc(-c2ccnc3[nH]ccc23)c(-c2cccc(NC(=O)Nc3ccc(OCc4ccccc4)cc3)c2)n1, Nc1nc(-c2cccc(Cl)c2)c(-c2ccc3ncccc3n2)s1, CS(=O)(=O)CCNCc1ccc(-c2ccc3ncnc(Nc4ccc(OCc5cccc(F)c5)c(C(F)(F)F)c4)c3c2)o1, O=C1NC(=O)C(c2cccc(Cl)c2)=C1Nc1ccc(O)c(Cl)c1, CS(=O)(=O)CCNCc1ccc(-c2ccc3ncnc(Nc4ccc(OCc5cccc(C(F)(F)F)c5)cc4)c3c2)o1, COc1cc(N2CCN(C(C)C)CC2)ccc1Nc1nc(Nc2ccc(F)cc2C(=O)NCC(O)CO)c2cc[nH]c2n1 (centres undefined), Fc1ccc(-c2ncn(C3CCNCC3)c2-c2ccnc(Oc3ccc(F)c(F)c3)n2)cc1, COc1cc2ncn(-c3cc(OCc4ccccc4C(F)(F)F)c(C(C)=O)s3)c2cc1OC
